Each structure is given as a SMILES string. Compounds without any hit were thinned out: in the full panel of roughly 79,000, 15% have a hit. The source made the active and inactive calls. Rule as the data show it: active = growth inhibition above about 70%; inactive = the rest.

This experiment is described as follows: NCI Yeast Anticancer Drug Screen. Data for the sgs1 mgt1 strain (AID 161).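 Also: 0% = growth of cultures given vehicle only.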 To be noted: S. cerevisiae sgs1 mgt1 strain, at 5.0 µM (retest, dose inferred, filed as 0.5), stronger effect = higher value. The method, boiled down: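 Mutant yeast exposed to compound; growth scored against vehicle-only wells.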
Turning to `CCCCCCCCCCS(=O)(=O)Nc1ccc(C(=O)NN)cc1`, the growth inhibition was 42% (inactive).

For `ON(C(=Nc1ccc(Cl)cc1)c1ccccc1)c1ccccc1`, the growth inhibition was -5% (inactive). With `Cc1ccc(-c2c(N)[n+]([O-])c3ccccc3[n+]2[O-])cc1` the figure was 47% (inactive). To `NC(=O)C12OC3CC(CC(C3)O1)O2` belongs -9% (inactive); to `C=C(C)[P+](C)(c1ccccc1)c1ccccc1`, -8% (inactive); to `CCC(C)SC1SCC2C(=O)N(C)C3(CC3C)C(=O)OCC(NC(=O)c3nc4ccccc4cc3O)C(=O)NC(C)C(=O)N(C)C1C(=O)N(C)C1(CC1C)C(=O)OCC(NC(=O)c1nc3ccccc3cc1O)C(=O)NC(C)C(=O)N2C` (stereo not given), 80% (active).

Turning to `COc1ccc2ccc(=O)oc2c1CC=C(C)C`, the growth inhibition is 6% (inactive).

As for `O=c1ccn(C2OC(COC(c3ccccc3)(c3ccccc3)c3ccccc3)C(O)C2O)c(=O)[nH]1` (stereo not given), the growth inhibition was 25% (inactive).

As to `O=C1C(=O)C(Cc2ccccc2)(c2ccccc2)C(=O)N1c1ccccc1` (stereo not given), the growth inhibition was -2% (inactive). For the molecule `CCC(O)C(O)(c1ccccc1)c1nc2ccccc2s1` (stereo not given), the growth inhibition was -7% (inactive). With `c1ccc(-n2ncc3ccc4cccn4c32)cc1` the figure was -15% (inactive); with `O=C(c1ccc([N+](=O)[O-])cc1)C(Br)C(Br)c1ccnc2ccccc12` (stereo not given), 21% (inactive); with `[Cl][Sn]1([Cl])[CH2]CC[CH2][Sn]([Cl])([Cl])[CH2]CC[CH2][Sn]([Cl])([Cl])[CH2]CC[CH2][Sn]([Cl])([Cl])[CH2]CC[CH2]1`, -3% (inactive). With `Nc1ccc(O)c(=O)cc1` the figure was 0% (inactive). With `CC(C)c1cc(C(=O)[O-])c(O)c(C(C)C)c1.CC(C)c1cc(C(=O)[O-])c(O)c(C(C)C)c1.CC(C)c1cc(C(=O)[O-])c(O)c(C(C)C)c1.CC(C)c1cc(C(=O)[O-])c(O)c(C(C)C)c1.CC(C)c1cc(C(=O)[O-])c(O)c(C(C)C)c1.CC(C)c1cc(C(=O)[O-])c(O)c(C(C)C)c1.[Cu+2].[Mn+2].[Mn+2]` the figure was 31% (inactive). Take `CC1=C(C(=O)Nc2cccc(C(F)(F)F)c2)C(c2ccccc2F)C(C(=O)Nc2cccc(C(F)(F)F)c2)=C(C)N1`: the growth inhibition was 29% (inactive). To `O=C(c1ccccc1)C(C(=O)c1ccccc1)c1ccc2ccccc2n1` belongs -2% (inactive); to `NC(=S)N1N=C2c3ccccc3CC[C@H]2[C@@H]1c1cccs1`, -26% (inactive); to `O=CC(O)CN1CCCC1` (stereo not given), 2% (inactive). With `CCCCCN(CCCCC)CC(C)(C)C(O)c1ccc(OC)c2ccccc12` (stereo not given) the figure was 1% (inactive). With `CSC(=S)n1nc(-c2cccs2)c(N=Nc2ccccc2)c1C(F)(F)F` the figure was 8% (inactive). In the case of `CC(O)C1CCCC[N+]1(C)C` (stereo not given), the growth inhibition was -1% (inactive). On to `CCCCCCCCCCCC(=O)N(CCOC(=O)c1ccco1)CCOC(=O)c1ccco1`, for which the growth inhibition is 31% (inactive). To `CCOC(=O)NC(=S)Nc1ccsc1` belongs 1% (inactive); to `O=C(O)c1ccc(C(O)(c2ccccc2)c2ccccc2)cc1`, -9% (inactive); to `N#CSCCSCc1ccc(Cl)cc1`, 7% (inactive).

On to `CN(/N=C\c1ccc(Cl)cc1)C(c1ccc(Cl)cc1)N(C)/N=C/c1ccc(Cl)cc1` (stereo not given), for which the growth inhibition is -3% (inactive). `CC(C)(C)[Si](C)(C)OCC1OC(n2cc(I)c(N)nc2=O)C(O[Si](C)(C)C(C)(C)C)C1O[Si](C)(C)C(C)(C)C` (stereo not given): the growth inhibition was 85% (active). To `O=C1C(=O)c2cc(Br)cc([N+](=O)[O-])c2-c2ccc(Br)cc21` belongs 83% (active); to `C(=NCCc1ccccc1)c1ccccc1B1OB(c2ccccc2C=NCCc2ccccc2)OB(c2ccccc2C=NCCc2ccccc2)O1`, 90% (active). Take `O=[N+]([O-])c1ccc(-c2ccccc2Cl)c([N+](=O)[O-])c1`: the growth inhibition was 6% (inactive). To `CC12CCC(=O)C=C1CCC1C2CCC2(C)C(c3cnc[nH]3)CCC12` (stereo not given) belongs 39% (inactive); to `COc1cccc(C2CC(C)(O)Oc3cc4c(cc32)OCO4)c1` (stereo not given), -12% (inactive).

For `N/C(=N\N=C\c1cc(I)cc(I)c1O)NO`, the growth inhibition was 2% (inactive).

As to `Cc1ccc2nn(-c3ccc(O)cc3)nc2c1`, the growth inhibition was 7% (inactive). To `COC(=O)C1=C(NC(=O)Nc2ccc(Cl)cc2)OC(C)(C)C1c1ccc(Cl)cc1` (stereo not given) belongs 85% (active); to `CCCC/C=C\CCCCCCCCCC1=C(O)C(=O)C=C(OC)C1=O`, 74% (active); to `Cc1nn(C(=O)c2ccccc2O)c2c1C(c1ccco1)SC(N)=N2` (stereo not given), 8% (inactive). To `CC1=C(CO)C(=O)O[C@@H]([C@@H](C)[C@H]2CC[C@H]3[C@@H]4C[C@@H](O)C5=CC=CC(=O)[C@]5(C)[C@H]4CC[C@]23C)C1` belongs -1% (inactive); to `O=C(CNC(=O)Nc1ccc(NC(=O)NCC(=O)Nc2ccc(C3=NCCN3)cc2)cc1)Nc1ccc(C2=NCCN2)cc1`, 2% (inactive).

The record behind these values is PubChem BioAssay (NCI).
